HEK293 tox: cytotoxic in the GLP-1 receptor inverse agonist counter-screen | HEK293 cAMP-luciferase reporter cells, luminescence, 24 h | Potency, µM (highest dose often 38.3 µM), actives largely listed as inhibitors | hit rate 0.13% among 410,000 | AID 624418;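 further: loss of luciferase light is scored as toxicity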
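Quantitative HTS format, 1536 wells, 200 cells/uL seeded. Compounds: 23 nL, 24 h, 37 °C. Detection: luciferase reagent, luminescence at 12 min RT; decreased signal taken as cytotoxic.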
EPAC2 antagonist: antagonists of human EPAC2; Q8WZA2; EPAC2 GEF exchange of Rap1B-BODIPY-GDP, fluorescence; Potency, µM (titrated, usually from 114 µM), most hits filed as inhibitors; hit rate 0.18% among 360,000; AID 720708; further: nearly all actives have a fitted effect of over 45% in size
EPAC2 ag: EPAC2 (human) agonism | Q8WZA2 | EPAC2 activation, biochemical qHTS; response scale: 100% = 6.5 mM cAMP response | Potency, µM (series often up to 154 µM), most hits filed as activators | hit rate 0.079% among 360,000; further: nearly all actives have a fitted effect of over 50% in size
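Fluorescence exchange assay: 100 nM EPAC2 with 250 nM RAP1B-BODIPY-GDP and 50 uM GDP; compounds tested as a concentration-titration series (qHTS). Loss of Rap1-bound BODIPY-GDP fluorescence read at 480/540 nm; data normalized to 6.5 mM cAMP.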
EPAC1 antagonist: blocks human EPAC1 exchange factor. O95398. EPAC1 GEF assay, Rap1b-BODIPY-GDP exchange fluorescence. Potency, µM (top dose mostly 115 µM), most hits filed as inhibitors. hit rate 0.14% among 360,000; further: nearly all actives have a fitted effect of over 50% in size
USP1 inh: USP1/UAF1 (human) deubiquitinase inhibition; hit rate 0.23% among 390,000; recombinant USP1/UAF1, Ub-Rhodamine cleavage fluorescence; O94782; AID 743255; Potency, µM (highest dose often 57.1 µM), hits mostly inhibitors; further: nearly all actives have a fitted effect of over 60% in size
Target sequence (O94782 whole entry, looked up): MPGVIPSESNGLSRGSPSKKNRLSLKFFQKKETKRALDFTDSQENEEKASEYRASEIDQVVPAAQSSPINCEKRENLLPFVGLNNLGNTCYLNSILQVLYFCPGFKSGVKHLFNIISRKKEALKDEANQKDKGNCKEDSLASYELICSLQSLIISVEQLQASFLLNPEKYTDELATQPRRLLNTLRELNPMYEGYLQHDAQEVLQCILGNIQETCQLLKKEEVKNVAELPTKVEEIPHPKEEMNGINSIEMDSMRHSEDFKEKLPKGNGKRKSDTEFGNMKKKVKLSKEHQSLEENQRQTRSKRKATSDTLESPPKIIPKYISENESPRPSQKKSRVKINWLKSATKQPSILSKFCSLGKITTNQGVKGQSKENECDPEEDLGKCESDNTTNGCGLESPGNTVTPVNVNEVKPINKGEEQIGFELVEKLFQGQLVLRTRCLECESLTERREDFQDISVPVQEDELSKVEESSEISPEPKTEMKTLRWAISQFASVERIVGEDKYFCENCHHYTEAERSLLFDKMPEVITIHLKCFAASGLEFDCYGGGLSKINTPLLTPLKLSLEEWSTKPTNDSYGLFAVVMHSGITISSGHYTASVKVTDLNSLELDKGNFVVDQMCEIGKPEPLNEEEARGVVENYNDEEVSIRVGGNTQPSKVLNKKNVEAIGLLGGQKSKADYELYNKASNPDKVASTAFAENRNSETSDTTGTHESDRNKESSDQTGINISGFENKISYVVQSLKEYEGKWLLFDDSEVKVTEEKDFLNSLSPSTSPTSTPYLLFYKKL
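Step one: compound is pinned into 1nM USP1/UAF1 in HEPES pH 7.8 buffer with TCEP. Step two: 15 min room-temperature incubation. Step three: Ub-Rho (150nM final) starts cleavage, tracked by fluorescence over six one-minute reads.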
EPAC1 agonist: EPAC1 (human) agonism | O95398 | EPAC1 agonist qHTS, biochemical assay; response scale: 100% = response to 6.5 mM cAMP | Potency, µM (titrated, usually from 154 µM), usual class: activators | hit rate 0.073% among 360,000; further: nearly all actives have a fitted effect of over 60% in size
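Compounds were pinned as a concentration titration into mixtures of EPAC1 (100 nM), BODIPY-GDP-loaded Rap1B (250 nM) and GDP (50 uM). After 5 min at room temperature, fluorescence was followed for 30 min; activity was scaled to 6.5 mM cAMP.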
Hits are given with their value. Most compounds without a hit are left out; they make up all but 0.55% or so of the library. The call rests on the fitted dose curve; in most records, active means well fitted curve in the direction sought with a large enough effect; inconclusive means small, poorly fitted or top-dose-only effect, or another doubt; inactive means no such curve, though single readings can be large; an effect the other way counts as inactive or inconclusive.

For CCC(C)NC(=O)Cn1ncc2c([nH]c3ccc(C)cc32)c1=O (centres undefined) the results were HEK293 tox inactive and USP1 inh inactive.
For CSC(=S)N/N=C/c1ccc(Br)cc1 the results were HEK293 tox 11µM, EPAC2 antagonist inactive, EPAC2 ag inactive, EPAC1 antagonist inactive, USP1 inh inactive and EPAC1 agonist inactive.
For O=C(Nc1ccc2cn[nH]c2c1)c1c(Cl)cccc1Cl the results were HEK293 tox inactive, EPAC2 antagonist inactive, EPAC2 ag inactive, EPAC1 antagonist inactive, USP1 inh inactive and EPAC1 agonist inactive.
CCCn1c(=O)n(C)c(=O)c2c(SCC(=O)NCc3ccco3)nc(C3CC3)nc21 was read as HEK293 tox inactive, EPAC2 antagonist inactive, EPAC2 ag 10µM, EPAC1 antagonist inactive, USP1 inh inactive and EPAC1 agonist inactive.
Screening CCOc1ccc(C(=O)Nc2ccccc2OCc2cc(=O)n3ccccc3n2)cc1 returned HEK293 tox inactive and USP1 inh inactive.
`COc1cccc(C(=O)Nc2ccc(-c3cn4cccnc4n3)cc2)c1OC` gave HEK293 tox inactive and USP1 inh inactive.
Screening Cc1oc(-c2ccc(Cl)cc2)nc1CN1CCC(C(=O)NCCCN2CCOCC2)CC1 returned HEK293 tox inactive, EPAC2 antagonist inactive, EPAC2 ag inactive, EPAC1 antagonist inactive, USP1 inh inactive and EPAC1 agonist inactive.
`O=C1NC(=S)SC1=Cc1ccccc1Br` gave HEK293 tox inconclusive, EPAC2 antagonist 40µM, EPAC2 ag inactive, EPAC1 antagonist 32µM, USP1 inh inactive and EPAC1 agonist inactive.
Screening CC(C)=CCC/C(C)=C/Cc1c(O)ccc(C(=O)/C=C/c2ccc(O)cc2)c1O returned HEK293 tox inactive, EPAC2 antagonist inactive, EPAC2 ag inactive, EPAC1 antagonist inactive, USP1 inh inactive and EPAC1 agonist inactive.
Screening CC1CCN(c2ccc(-c3cccc(NS(=O)(=O)c4ccc(F)cc4F)c3)nn2)CC1 returned HEK293 tox inactive and USP1 inh inactive.
`Cc1ccc(C)c(NC(=S)NC(NC(=O)Cc2cccc3ccccc23)C(Cl)(Cl)Cl)c1` (centres undefined) gave HEK293 tox 6.3µM, EPAC2 antagonist inactive, EPAC2 ag inactive, EPAC1 antagonist inactive, USP1 inh inactive and EPAC1 agonist inactive.
`O=S(=O)(O)c1ccc(N=Nc2ccccc2)cc1` gave HEK293 tox inactive, EPAC2 antagonist inactive, EPAC2 ag inactive, EPAC1 antagonist inactive, USP1 inh inactive and EPAC1 agonist inactive.
O=C(c1ccccc1)c1cc([N+](=O)[O-])ccc1N1CCOCC1 was read as HEK293 tox 11µM, EPAC2 antagonist inactive, EPAC2 ag inactive, EPAC1 antagonist inactive, USP1 inh inactive and EPAC1 agonist inactive.
Screening CCc1ccc(-n2nc(C)c3c(C)cc(=O)n(CC(=O)Nc4ccc(OC)c(OC)c4)c32)cc1 returned HEK293 tox inactive and USP1 inh inactive.
`O=C(Nc1sc2c(c1C(=O)NCC1CCCO1)CCC2)c1cc(=O)c2ccccc2o1` (centres undefined) gave HEK293 tox inactive and USP1 inh inactive.
`O=C(NCc1cc(C(F)(F)F)ccc1Cl)c1cccc2c1C(=O)c1ccc(N3CCCCC3)cc1S2(=O)=O` gave HEK293 tox inactive, EPAC2 antagonist inactive, EPAC2 ag inactive, EPAC1 antagonist inactive, USP1 inh 20µM and EPAC1 agonist inactive.
For Cc1cc(C)c2nc(C)cc(Nc3ccc(C(=O)NCCO)cc3)c2c1 the results were HEK293 tox inactive, EPAC2 antagonist 20µM, EPAC2 ag inactive, EPAC1 antagonist inactive, USP1 inh inactive and EPAC1 agonist inactive.
For O=[N+]([O-])c1ccc(C=NNc2ccc(S(=O)(=O)O)cc2)cc1 the results were HEK293 tox inactive, EPAC2 antagonist 20µM, EPAC2 ag inactive, EPAC1 antagonist inactive, USP1 inh inactive and EPAC1 agonist inactive.
Screening COc1ccc(NC(=O)CSc2nc3nc(-c4cccs4)cc(C(F)(F)F)c3c(=O)[nH]2)c(OC)c1 returned HEK293 tox inactive, EPAC2 antagonist inactive, EPAC2 ag inactive, EPAC1 antagonist 32µM, USP1 inh inactive and EPAC1 agonist inactive.
c1ccc(-n2nnnc2Oc2ccc(-n3ccnc3)cc2)cc1 was read as HEK293 tox inactive, EPAC2 antagonist inactive, EPAC2 ag inactive, EPAC1 antagonist inactive, USP1 inh inactive and EPAC1 agonist inactive.
Screening O=C1NC(=S)SC1=Cc1ccc(F)cc1 returned HEK293 tox inconclusive, EPAC2 antagonist inactive, EPAC2 ag inactive, EPAC1 antagonist inactive, USP1 inh inactive and EPAC1 agonist inactive.
`CC(=O)c1cccc(N=c2scc(-c3ccc(S(=O)(=O)N4CCOCC4)cc3)n2CCO)c1` gave HEK293 tox inactive, EPAC2 antagonist inactive, EPAC2 ag inactive, EPAC1 antagonist inactive, USP1 inh inactive and EPAC1 agonist inactive.
Screening CCC1CCCCN1S(=O)(=O)c1cc(C(=O)Nc2ccc(C)c(F)c2)ccc1F (centres undefined) returned HEK293 tox inactive and USP1 inh inactive.
For CC(C)N1CCc2c(sc(NC(=O)c3ccc(S(=O)(=O)N4CCc5ccccc54)cc3)c2C(N)=O)C1 the results were HEK293 tox inconclusive, EPAC2 antagonist 45µM, EPAC2 ag inactive, EPAC1 antagonist inconclusive, USP1 inh inactive and EPAC1 agonist inactive.
For CCCCOC(=O)c1ccc(Nc2nc3ccc(C(=O)c4ccccc4)cc3n3cnnc23)cc1 the results were HEK293 tox inactive and USP1 inh inactive.
`O=C(c1ccco1)N1N=C2CCCCCC2C1(O)C(F)(F)F` (centres undefined) gave HEK293 tox inactive, EPAC2 antagonist 79µM, EPAC2 ag inactive, EPAC1 antagonist inactive, USP1 inh inactive and EPAC1 agonist inactive.
`Cn1c(Cc2cccs2)nnc1SCc1nc2ccccc2[nH]1` gave HEK293 tox inactive, EPAC2 antagonist inactive, EPAC2 ag 10µM, EPAC1 antagonist inactive, USP1 inh inactive and EPAC1 agonist inactive.
Screening CCC(=O)OC1(C)C(=O)C2=COC(c3ccc(OC)cc3)=CC2=C(Br)C1=O (centres undefined) returned HEK293 tox inactive, EPAC2 antagonist inactive, EPAC2 ag inactive, EPAC1 antagonist inconclusive, USP1 inh 35.5µM and EPAC1 agonist inactive.
`CC(=O)c1ccc(Nc2cc(C)nc3c(C)cc(C)cc23)cc1` gave HEK293 tox inconclusive, EPAC2 antagonist inactive, EPAC2 ag inactive, EPAC1 antagonist inactive, USP1 inh inactive and EPAC1 agonist inactive.
Screening CCOC(=O)c1scc(-c2ccc(C)cc2)c1S(=O)(=O)Nc1cccc(CC)c1 returned HEK293 tox inactive and USP1 inh inactive.
